Data: ChEMBL document CHEMBL1961873, “Compounds: GSK PKIS; Assays: Nanosyn kinase panel” (2012)

Legend:
[1] = molecular target: High affinity nerve growth factor receptor (Homo sapiens) (UniProt P04629); settings: at 1 µM;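 note: each value is the mean percent inhibition of TRKA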
[2] = molecular target: BDNF/NT-3 growth factors receptor (Homo sapiens) (UniProt Q16620); settings: at 0.1 µM
[3] = molecular target: BDNF/NT-3 growth factors receptor (Homo sapiens) (UniProt Q16620); settings: at 1 µM
[4] = molecular target: NT-3 growth factor receptor (Homo sapiens) (UniProt Q16288); settings: at 0.1 µM
[5] = molecular target: NT-3 growth factor receptor (Homo sapiens) (UniProt Q16288); settings: at 1 µM
[6] = molecular target: T1, Tyrosine-protein kinase TXK (Homo sapiens) (UniProt P42681); settings: at 0.1 µM
T1 sequence (whole entry): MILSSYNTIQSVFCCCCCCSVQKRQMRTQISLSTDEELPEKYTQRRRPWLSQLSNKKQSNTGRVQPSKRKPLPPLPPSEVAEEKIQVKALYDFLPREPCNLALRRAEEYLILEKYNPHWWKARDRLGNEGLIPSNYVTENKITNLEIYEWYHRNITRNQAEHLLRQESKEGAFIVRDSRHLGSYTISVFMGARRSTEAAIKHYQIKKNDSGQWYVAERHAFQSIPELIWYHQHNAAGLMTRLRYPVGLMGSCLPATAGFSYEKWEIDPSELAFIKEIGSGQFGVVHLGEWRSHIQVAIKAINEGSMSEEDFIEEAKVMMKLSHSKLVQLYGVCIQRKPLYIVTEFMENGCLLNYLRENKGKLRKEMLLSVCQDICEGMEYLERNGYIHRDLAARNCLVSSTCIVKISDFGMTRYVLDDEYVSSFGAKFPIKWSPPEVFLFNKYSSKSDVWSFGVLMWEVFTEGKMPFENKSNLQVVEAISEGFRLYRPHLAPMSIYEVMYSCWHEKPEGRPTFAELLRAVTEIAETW

[7] = molecular target: T1, Tyrosine-protein kinase TXK (Homo sapiens); settings: at 1 µM
[8] = molecular target: Non-receptor tyrosine-protein kinase TYK2 (Homo sapiens) (UniProt P29597); settings: at 0.1 µM;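 note: each value is a mean of the inhibition readings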
[9] = molecular target: T2, Dual specificity protein kinase TTK (Homo sapiens) (UniProt P33981); settings: at 1 µM;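 note: reported figures are mean TTK inhibition at 1 µM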
T2 sequence (whole entry): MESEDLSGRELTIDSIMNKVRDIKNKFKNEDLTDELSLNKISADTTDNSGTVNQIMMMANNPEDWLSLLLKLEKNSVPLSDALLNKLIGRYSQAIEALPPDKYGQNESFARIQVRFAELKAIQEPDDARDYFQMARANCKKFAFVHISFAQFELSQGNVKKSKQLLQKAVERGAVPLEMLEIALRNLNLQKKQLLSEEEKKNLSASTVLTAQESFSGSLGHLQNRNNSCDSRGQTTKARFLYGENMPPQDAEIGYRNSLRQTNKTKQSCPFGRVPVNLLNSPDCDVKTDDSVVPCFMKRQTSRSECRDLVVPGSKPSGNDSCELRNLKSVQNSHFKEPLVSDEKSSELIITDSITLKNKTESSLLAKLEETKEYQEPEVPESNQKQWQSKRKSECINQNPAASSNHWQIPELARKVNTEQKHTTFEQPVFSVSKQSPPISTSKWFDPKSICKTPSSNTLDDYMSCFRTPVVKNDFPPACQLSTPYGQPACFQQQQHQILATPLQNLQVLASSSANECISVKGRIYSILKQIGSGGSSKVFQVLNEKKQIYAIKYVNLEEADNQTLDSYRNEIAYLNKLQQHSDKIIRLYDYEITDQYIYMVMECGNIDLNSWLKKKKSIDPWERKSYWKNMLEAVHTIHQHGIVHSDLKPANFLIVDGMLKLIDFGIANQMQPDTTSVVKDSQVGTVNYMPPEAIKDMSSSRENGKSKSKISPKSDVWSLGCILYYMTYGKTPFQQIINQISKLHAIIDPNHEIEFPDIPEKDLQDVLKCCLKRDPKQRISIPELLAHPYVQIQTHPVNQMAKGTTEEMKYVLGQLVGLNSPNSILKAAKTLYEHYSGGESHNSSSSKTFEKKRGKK

[10] = molecular target: T3, Aurora kinase A (Homo sapiens) (UniProt O14965); settings: at 0.1 µM
T3 sequence (whole entry): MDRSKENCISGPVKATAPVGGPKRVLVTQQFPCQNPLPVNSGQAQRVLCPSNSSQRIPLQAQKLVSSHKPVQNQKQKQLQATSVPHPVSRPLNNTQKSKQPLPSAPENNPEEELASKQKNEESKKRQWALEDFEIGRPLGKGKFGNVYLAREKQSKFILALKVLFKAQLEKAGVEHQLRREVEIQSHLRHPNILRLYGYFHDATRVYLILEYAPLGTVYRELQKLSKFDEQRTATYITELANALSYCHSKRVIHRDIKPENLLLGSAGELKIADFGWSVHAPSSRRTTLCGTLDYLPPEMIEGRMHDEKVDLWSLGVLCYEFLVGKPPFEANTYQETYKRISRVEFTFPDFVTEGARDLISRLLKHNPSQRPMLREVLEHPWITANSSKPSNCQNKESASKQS

[11] = molecular target: T3, Aurora kinase A (Homo sapiens); settings: at 1 µM
[12] = molecular target: Aurora kinase B (Homo sapiens) (UniProt Q96GD4); settings: at 0.1 µM
[13] = molecular target: Aurora kinase B (Homo sapiens) (UniProt Q96GD4); settings: at 1 µM
[14] = molecular target: T4, Aurora kinase C (Homo sapiens) (UniProt Q9UQB9); settings: at 0.1 µM
T4 sequence (whole entry): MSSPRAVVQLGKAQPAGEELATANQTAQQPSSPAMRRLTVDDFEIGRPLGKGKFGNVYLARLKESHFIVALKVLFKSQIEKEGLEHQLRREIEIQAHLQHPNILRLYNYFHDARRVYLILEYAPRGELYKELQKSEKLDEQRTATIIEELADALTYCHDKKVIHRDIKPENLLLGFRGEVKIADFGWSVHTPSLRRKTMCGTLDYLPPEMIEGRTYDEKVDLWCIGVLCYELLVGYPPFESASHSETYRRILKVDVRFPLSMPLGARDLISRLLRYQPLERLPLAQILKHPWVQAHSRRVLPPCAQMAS

[15] = molecular target: T4, Aurora kinase C (Homo sapiens); settings: at 1 µM
[16] = molecular target: Serine/threonine-protein kinase 10 (Homo sapiens) (UniProt O94804); settings: at 0.1 µM
[17] = molecular target: Serine/threonine-protein kinase 10 (Homo sapiens) (UniProt O94804); settings: at 1 µM
[18] = molecular target: T5, Mitogen-activated protein kinase kinase kinase kinase 2 (Homo sapiens) (UniProt Q12851); settings: at 0.1 µM
T5 sequence (whole entry): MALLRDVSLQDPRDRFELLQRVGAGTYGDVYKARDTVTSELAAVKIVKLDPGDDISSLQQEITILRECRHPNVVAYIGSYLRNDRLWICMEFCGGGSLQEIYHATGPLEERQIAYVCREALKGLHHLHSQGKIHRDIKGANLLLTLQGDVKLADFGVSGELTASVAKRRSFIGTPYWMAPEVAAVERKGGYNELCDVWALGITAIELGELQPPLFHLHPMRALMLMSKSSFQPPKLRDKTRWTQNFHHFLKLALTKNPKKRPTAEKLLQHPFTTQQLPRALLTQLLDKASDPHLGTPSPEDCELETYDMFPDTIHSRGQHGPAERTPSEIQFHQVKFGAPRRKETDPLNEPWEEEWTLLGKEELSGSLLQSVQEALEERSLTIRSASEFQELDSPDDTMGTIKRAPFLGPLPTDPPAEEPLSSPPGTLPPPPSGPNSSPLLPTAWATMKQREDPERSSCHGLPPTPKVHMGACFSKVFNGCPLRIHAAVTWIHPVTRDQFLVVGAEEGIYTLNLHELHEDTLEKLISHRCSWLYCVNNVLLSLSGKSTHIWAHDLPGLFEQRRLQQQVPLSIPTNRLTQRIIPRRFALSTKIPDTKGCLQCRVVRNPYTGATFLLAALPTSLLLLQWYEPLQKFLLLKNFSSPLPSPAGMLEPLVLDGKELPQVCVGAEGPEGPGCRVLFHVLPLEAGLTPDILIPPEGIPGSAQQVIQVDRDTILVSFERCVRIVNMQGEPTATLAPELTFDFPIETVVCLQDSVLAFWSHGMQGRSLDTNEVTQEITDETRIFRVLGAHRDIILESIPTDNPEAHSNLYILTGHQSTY

[19] = molecular target: T5, Mitogen-activated protein kinase kinase kinase kinase 2 (Homo sapiens); settings: at 1 µM
[20] = molecular target: Mitogen-activated protein kinase kinase kinase kinase 4 (Homo sapiens) (UniProt O95819); settings: at 0.1 µM
Chain of Mitogen-activated protein kinase kinase kinase kinase 4 (Homo sapiens) (O95819 2-1239 limits assumed): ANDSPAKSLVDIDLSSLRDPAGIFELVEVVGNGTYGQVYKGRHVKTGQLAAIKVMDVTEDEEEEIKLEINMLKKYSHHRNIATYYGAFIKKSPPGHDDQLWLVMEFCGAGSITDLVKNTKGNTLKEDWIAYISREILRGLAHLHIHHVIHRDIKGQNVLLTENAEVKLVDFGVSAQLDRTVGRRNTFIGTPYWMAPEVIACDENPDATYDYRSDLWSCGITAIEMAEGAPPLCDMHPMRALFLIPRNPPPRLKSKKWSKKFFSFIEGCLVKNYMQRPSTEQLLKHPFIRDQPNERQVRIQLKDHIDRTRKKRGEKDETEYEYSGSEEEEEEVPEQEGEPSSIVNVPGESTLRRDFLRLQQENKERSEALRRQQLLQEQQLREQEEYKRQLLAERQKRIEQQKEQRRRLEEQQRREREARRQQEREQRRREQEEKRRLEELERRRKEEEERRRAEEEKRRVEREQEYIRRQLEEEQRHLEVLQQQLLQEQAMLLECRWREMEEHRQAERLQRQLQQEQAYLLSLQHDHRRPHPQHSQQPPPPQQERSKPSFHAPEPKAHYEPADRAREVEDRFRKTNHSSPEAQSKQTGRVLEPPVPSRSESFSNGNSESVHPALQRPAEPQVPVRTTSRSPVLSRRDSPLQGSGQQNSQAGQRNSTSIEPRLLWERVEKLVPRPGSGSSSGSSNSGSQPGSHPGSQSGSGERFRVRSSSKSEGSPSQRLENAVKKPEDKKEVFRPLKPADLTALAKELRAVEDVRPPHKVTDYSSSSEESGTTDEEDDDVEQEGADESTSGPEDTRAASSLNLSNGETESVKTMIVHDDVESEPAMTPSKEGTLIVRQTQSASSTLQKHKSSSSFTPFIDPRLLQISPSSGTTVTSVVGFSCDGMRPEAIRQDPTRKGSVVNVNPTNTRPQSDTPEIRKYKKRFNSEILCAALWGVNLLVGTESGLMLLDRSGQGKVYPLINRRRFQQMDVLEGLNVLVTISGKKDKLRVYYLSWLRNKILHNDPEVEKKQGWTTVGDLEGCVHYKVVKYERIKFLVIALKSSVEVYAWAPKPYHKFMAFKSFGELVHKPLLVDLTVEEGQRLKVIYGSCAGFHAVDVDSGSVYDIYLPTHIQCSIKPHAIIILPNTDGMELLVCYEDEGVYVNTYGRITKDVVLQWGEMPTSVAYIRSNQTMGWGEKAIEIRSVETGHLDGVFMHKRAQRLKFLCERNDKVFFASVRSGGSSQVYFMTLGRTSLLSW

Chain of High affinity nerve growth factor receptor (Homo sapiens) (P04629 33-796 limits assumed): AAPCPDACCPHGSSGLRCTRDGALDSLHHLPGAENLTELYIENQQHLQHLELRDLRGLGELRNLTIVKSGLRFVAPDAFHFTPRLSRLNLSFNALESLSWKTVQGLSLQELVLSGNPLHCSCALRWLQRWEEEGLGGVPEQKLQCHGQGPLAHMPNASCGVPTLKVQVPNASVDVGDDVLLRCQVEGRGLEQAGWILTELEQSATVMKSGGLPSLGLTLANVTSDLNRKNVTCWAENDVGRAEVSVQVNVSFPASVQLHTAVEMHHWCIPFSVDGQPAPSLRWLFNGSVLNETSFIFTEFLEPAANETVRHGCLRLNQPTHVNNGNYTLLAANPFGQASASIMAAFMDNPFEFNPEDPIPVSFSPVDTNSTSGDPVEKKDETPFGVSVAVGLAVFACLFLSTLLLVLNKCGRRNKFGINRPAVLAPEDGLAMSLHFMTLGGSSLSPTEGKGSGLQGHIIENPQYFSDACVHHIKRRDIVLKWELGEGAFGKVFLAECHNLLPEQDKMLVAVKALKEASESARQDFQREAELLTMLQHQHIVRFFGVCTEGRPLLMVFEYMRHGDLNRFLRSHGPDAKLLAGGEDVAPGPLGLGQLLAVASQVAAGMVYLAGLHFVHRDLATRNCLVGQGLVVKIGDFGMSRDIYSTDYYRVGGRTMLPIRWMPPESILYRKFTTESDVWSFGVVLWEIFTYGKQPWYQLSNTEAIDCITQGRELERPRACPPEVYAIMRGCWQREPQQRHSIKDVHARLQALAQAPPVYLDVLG
Chain of Non-receptor tyrosine-protein kinase TYK2 (Homo sapiens) (P29597 whole entry): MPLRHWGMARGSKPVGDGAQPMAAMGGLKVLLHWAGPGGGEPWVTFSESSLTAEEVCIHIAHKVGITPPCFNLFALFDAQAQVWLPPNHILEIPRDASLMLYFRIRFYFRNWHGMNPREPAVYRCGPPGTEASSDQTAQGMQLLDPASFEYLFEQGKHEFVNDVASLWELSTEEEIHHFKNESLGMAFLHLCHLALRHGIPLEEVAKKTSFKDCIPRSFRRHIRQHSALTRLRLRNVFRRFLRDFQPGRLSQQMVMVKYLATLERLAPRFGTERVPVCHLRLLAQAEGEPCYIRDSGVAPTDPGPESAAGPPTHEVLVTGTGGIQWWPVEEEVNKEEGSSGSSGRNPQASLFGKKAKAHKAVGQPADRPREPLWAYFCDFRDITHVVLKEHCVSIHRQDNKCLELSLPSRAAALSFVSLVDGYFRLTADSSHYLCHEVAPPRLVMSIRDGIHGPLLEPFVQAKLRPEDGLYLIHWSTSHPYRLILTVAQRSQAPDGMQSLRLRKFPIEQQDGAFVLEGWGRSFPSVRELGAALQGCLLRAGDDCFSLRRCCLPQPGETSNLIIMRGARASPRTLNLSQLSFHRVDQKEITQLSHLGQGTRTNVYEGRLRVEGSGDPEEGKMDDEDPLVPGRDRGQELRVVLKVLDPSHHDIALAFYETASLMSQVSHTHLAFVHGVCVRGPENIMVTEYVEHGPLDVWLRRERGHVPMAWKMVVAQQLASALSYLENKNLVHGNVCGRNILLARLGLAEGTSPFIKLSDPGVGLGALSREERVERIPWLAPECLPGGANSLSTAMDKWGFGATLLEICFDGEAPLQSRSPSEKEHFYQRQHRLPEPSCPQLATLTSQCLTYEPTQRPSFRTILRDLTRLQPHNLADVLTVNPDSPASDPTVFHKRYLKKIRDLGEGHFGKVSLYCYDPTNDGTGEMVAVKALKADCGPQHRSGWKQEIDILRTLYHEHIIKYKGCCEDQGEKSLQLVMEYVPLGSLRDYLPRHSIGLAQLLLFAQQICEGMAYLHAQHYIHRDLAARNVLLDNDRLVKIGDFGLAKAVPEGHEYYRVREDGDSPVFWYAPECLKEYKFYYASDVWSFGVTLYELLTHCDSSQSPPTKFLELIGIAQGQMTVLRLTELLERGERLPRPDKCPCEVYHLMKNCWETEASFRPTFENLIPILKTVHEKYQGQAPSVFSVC
Chain of Aurora kinase B (Homo sapiens) (Q96GD4 whole entry): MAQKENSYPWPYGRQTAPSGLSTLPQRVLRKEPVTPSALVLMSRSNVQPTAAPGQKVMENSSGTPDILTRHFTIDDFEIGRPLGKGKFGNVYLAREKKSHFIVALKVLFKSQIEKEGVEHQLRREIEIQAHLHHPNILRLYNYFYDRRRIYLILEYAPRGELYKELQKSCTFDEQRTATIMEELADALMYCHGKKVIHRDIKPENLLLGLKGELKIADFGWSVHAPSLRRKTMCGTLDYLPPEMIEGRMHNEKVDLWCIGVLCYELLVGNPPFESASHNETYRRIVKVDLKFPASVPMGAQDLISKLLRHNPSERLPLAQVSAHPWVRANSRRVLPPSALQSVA
Chain of BDNF/NT-3 growth factors receptor (Homo sapiens) (Q16620 32-822 limits assumed): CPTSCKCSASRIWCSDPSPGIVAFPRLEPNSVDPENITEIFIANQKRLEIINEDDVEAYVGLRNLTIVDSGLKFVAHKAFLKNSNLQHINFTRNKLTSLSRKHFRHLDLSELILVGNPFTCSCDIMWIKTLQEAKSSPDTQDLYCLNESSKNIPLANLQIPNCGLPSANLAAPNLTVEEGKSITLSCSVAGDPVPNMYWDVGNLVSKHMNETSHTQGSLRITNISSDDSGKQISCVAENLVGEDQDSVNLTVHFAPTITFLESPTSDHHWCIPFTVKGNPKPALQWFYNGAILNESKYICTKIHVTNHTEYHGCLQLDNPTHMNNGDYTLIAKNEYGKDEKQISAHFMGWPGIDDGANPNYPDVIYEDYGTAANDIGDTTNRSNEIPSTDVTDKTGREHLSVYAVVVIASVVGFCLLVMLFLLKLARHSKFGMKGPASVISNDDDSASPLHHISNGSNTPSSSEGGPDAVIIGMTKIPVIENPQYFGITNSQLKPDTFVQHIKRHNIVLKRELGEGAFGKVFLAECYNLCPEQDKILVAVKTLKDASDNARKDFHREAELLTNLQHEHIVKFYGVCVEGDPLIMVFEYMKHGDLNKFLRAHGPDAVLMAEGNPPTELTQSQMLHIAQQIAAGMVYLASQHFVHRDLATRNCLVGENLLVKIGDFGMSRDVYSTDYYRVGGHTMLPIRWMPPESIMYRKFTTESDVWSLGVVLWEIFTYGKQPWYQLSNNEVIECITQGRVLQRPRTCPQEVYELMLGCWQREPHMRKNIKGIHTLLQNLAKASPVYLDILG

Row | Compound | inhibition [1] [%] | inhibition [2] [%] | inhibition [3] [%] | inhibition [4] [%] | inhibition [5] [%] | inhibition [6] [%] | inhibition [7] [%] | inhibition [8] [%] | inhibition [9] [%] | inhibition [10] [%] | inhibition [11] [%] | inhibition [12] [%] | inhibition [13] [%] | inhibition [14] [%] | inhibition [15] [%] | inhibition [16] [%] | inhibition [17] [%] | inhibition [18] [%] | inhibition [19] [%] | inhibition [20] [%]
1 | COc1cc(Nc2ncc(-c3ccccc3)o2)cc(OC)c1OC | 23.1 | 2.41 | 28.3 | 2.64 | 25.2 | 1.07 | 16.2 | -2.24 | -1.01 | 15.7 | 75.5 | 10.1 | 50 | 8.67 | 71.8 | 1.37 | 11.1 | 2.15 | 11.5 | 2.13
2 | COc1cc(Nc2ncc3c(C)nc(-c4cccc(Oc5ccccc5)c4)n3n2)cc(OC)c1OC | 1.05 | 0.27 | 1.55 | 1.86 | 2.38 | 2.38 | 4.09 | -0.63 | 14.8 | 2.19 | 44.4 | 2 | 15.8 | 1.04 | 30.1 | 1.18 | 1.99 | 1.28 | 4.18 | 1.36
3 | Cc1ccc(C(=O)NC2CCC2)cc1-c1ccc(C(=O)NCC2CC2)cc1 | 3.19 | 1.02 | 1.56 | 2.08 | 1.92 | 2.58 | 3.4 | -0.8 | 9.27 | 2.11 | 7.83 | 0.48 | 5.72 | 0.47 | 7.37 | 2.19 | 6.8 | 0.91 | 0.04 | 3.19
4 | O=C(Nc1n[nH]c2nc(-c3ccco3)ccc12)C1CC1 | 3.29 | 0.95 | 2.36 | 1.6 | 5.42 | 2.21 | 2.84 | -1.75 | -0.72 | 2.22 | 11.4 | 1.7 | 8.39 | 1.88 | 7.39 | 4.1 | 9.62 | 0.49 | 4.84 | 4.17
5 | Cc1ccc(C(=O)NC(C)C)cc1-c1ccc(C(=O)NCC2CC2)cc1 | 0.4 | -1.41 | 0.73 | 0.1 | 1.79 | -1.45 | -1.03 | 1.94 | -5.81 | -3.2 | -2.53 | -0.47 | 2.24 | -0.96 | 1.27 | -2.21 | -5.65 | -0.39 | 1.59 | -2.82
6 | O=C(Nc1n[nH]c2nc(-c3ccc(O)cc3)c(Br)cc12)C1CC1 | 12.3 | 5.55 | 14.5 | 5.79 | 16.4 | 4.99 | 9.15 | -1.54 | 15.3 | 5.34 | 37.7 | 4.29 | 12.7 | 2.12 | 8.73 | 16.2 | 61.3 | 7 | 34.4 | 32.2
7 | c1ccc(Oc2ccc(Nc3ncc(-c4ccccc4)o3)cc2)cc1 | 3.28 | 0.87 | 2.96 | 0.46 | 1.12 | 1.51 | 3.57 | -0.13 | 5.67 | 1.36 | 10.2 | 2.17 | 7.16 | 0.67 | -1.26 | 0.49 | 2.71 | 1.08 | 1.62 | 3.28
